Measured values published in PubChem BioAssay (NCI).
This is part of a sample that, as a whole, favours compounds with a hit. Of some 83,000 tested, about 20% had one in any assay.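 The endpoint reported here, percent growth, reads 100 for growth as untreated, 0 for no net growth and -100 for all cells dead.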 Unmarked numbers belong to inactive results. The source made the active and inactive calls. The calls were made as follows: active = growth percent below 10; inactive = the rest.

tested on: HL-60(TB) leukemia; test: NCI-60 one-dose screen, 48 h (100 = growth as untreated, 0 = no growth, -100 = all killed); conditions: 10 µM unless noted

Structure (SMILES) | growth
C=CCn1c(C)nc2cc(Nc3nc(N4CCCC4)nc4ccccc34)ccc21 | 88.5%
COc1cc2c3c(n(C4CCN(C)CC4)c(=O)c2cc1OC)-c1cc2c(cc1C3=O)OCO2 | 95%
CCN(CC)S(=O)(=O)c1ccc(S(=O)(=O)N2CCC[C@@H](C(=O)N3CCN(c4nc(C(C)C)no4)CC3)C2)cc1 | 68.5%
Nc1ccc2ccc(N)cc2c1 | 97.4%
COc1ccc(-c2nn(-c3ccc(NC(=O)c4cc(C(F)(F)F)cc(C(F)(F)F)c4)cc3)cc2-c2ccncc2)cc1Cl | 73.6%
O=NN(CC(=O)NNc1ccccc1)CC(=O)NNc1ccccc1 | 31.6%
Nc1n[nH]c2cccc(C#Cc3cccc(NC(=O)c4cc(F)cc(C(F)(F)F)c4)c3)c12 | 37.7%
O=c1c(F)cn(Cc2ccccc2CCl)c(=O)n1Cc1ccccc1CCl | -63.6% (active)
COc1ccc(C(=O)COc2cccc(/C=C3\CSc4ccc(C)cc4C3=O)c2)cc1 | 45.6%
CC(C)(CCc1ccccn1)C(=O)CCCc1ccccn1 | 103%
CCOC(=O)C1=C(CCl)NC(=O)NC1c1ccc2c(c1)OCO2 (stereo not given) | 56.9%
CN1CCC(OC2c3ccccc3CCc3ccccc32)CC1 | 99.1%
CC1(C)Cc2c(Br)c(Br)c(Br)c(OCC(O)CN3CCOCC3)c2O1 (stereo not given) | -34.1% (active)
COc1ccc(C(=O)N2C=Cc3ccccc3C2C#N)cc1 (stereo not given) | 66.5%
Cn1cc(-c2nnc(-c3cn(C)c4ncc(Br)cc34)s2)c2cc(Br)ccc21 | 106%
